# From PubChem
# Sm TGR inh: blocks Schistosoma mansoni thioredoxin glutathione reductase; Q962Y6; purified TGR, DTNB reduction, TNB absorbance 405 nm; Potency, µM (titrated, usually from 114 µM), for inactives: at the highest dose activity change, negative = inhibition, usual class: inhibitors; 360,000 tested, 3% active; AID 485364; active = well fitted inhibition curve with a large enough effect; inconclusive = small, poorly fitted or top-dose-only effect; inactive = no such curve, though single readings can be large or run the other way; also: % is scaled to controls: 0 for no effect and ±100 for the full control effect; nearly all actives have a fitted effect of over 60% in size
#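 First, TGR (20 nM dispensed) and NADPH were mixed with compound. Second, a 15 min room-temperature incubation followed. Third, further NADPH and then DTNB were added to start the reaction. Finally, TNB absorbance was monitored kinetically.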
# SARS PLP yeast: SARS-CoV PLP inhibition in yeast; AID 485353; Potency, µM (titrated, usually from 32.9 µM), inactives show top-dose activity, positive = growth rescue, hits mostly activators; S. cerevisiae expressing SARS-CoV PLpro, growth rescue; 330,000 tested, 0.19% active; calls by dose curve; also: 0% is about no effect; nearly all actives have a fitted effect of over 55% in size
# * = called active by the depositor; ? = inconclusive; . = no result given; [ ] = remark or other dose. Shown are actives, neighbours in structure and some others; about 3% of the full set was active somewhere. Potency is read from the fitted curve at half-maximal effect.
SMILES,Sm TGR inh,SARS PLP yeast
CC(NC(=O)c1ccccc1Cl)C(=O)N1CCN(Cc2ccc3c(c2)OCO3)CC1 (centres undefined),14µM*,6%
CCC(Cn1nnc2ccccc2c1=O)NC(=O)Nc1cc(OC)cc(OC)c1 (centres undefined),-5%,.
Cn1c(SCC(N)=O)nc2c([nH]c3ccccc32)c1=O,7%,.
CC(Oc1ccccc1)C(=O)Nc1ccc(C(=O)OCc2cc(=O)n3nc(C(C)C)sc3n2)cc1 (centres undefined),0%,.
CCc1ccc(OCC(=O)N(Cc2ccco2)Cc2ccco2)cc1,-2%,.
COc1cc(NC(=O)Cn2cnc3sc(C)c(S(=O)(=O)N4CCC(C)CC4)c3c2=O)cc(OC)c1OC,-1%,.
CCOc1ccc(CNC(=O)c2cnc3sc(N4CCOCC4)nn3c2=O)cc1OC,-2%,.
Cc1cccc(CNC(=O)Cn2nc(C)c3nn(-c4ccc(Cl)cc4)c(C)c3c2=O)c1,2%,.
COc1ccc(-c2noc(CN(C(C)C)S(=O)(=O)c3ccc(Br)cc3)n2)cc1,1%,.
O=C(Nc1ccccc1Sc1ccccc1)C1CCCO1 (centres undefined),45µM*,-4%
COc1cc(CNC(=O)C2CCCCN2S(=O)(=O)c2ccc(F)cc2)cc(OC)c1OC (centres undefined),-1%,.
C=CCN1C(=O)/C(=C/c2ccsc2)SC1=S,-4%,-2%
O=C(Nc1ncc2c(n1)CC(c1ccco1)CC2=O)c1ccco1 (centres undefined),20µM*,0%
Cc1cc(C)c(NC(=O)CSC2=Nc3ccccc3C3=NC(CC(=O)NCc4cccs4)C(=O)N23)c(C)c1 (centres undefined),-3%,.
CC(=O)c1ccc(OCc2cc(C(=O)N3CCN4CCCC4C3)no2)cc1 (centres undefined),5%,5%
Cc1ccc(OCC(=O)Nc2ccc3nc(SCC(=O)N4CCOCC4)sc3c2)cc1,5%,.
COc1ccccc1CNC(=O)COC(=O)CNS(=O)(=O)c1ccc(C)cc1,35µM*,-4%
O=C(CCNS(=O)(=O)c1ccc2c(c1)CCN2C(=O)C1CC1)N1CCN(c2cccc(Cl)c2)CC1,-2%,.
CC(NC(=O)c1ccc2c(c1)N(Cc1cccc(F)c1)C(=O)c1ccccc1S2)c1ccccc1 (centres undefined),11%,.
COC(=O)CC1c2ccccc2S(=O)(=O)N1Cc1ccccc1 (centres undefined),32µM*,1%
Cc1cc(C)c(S(=O)(=O)NCC(c2ccco2)S(=O)(=O)c2cccs2)c(C)c1 (centres undefined),0.28µM*,.
Cc1ccc(CNC(=O)c2cc3c(=O)n(Cc4ccco4)ccc3nc2C)cc1,25µM*,.
Cc1c(CCOC(=O)CC23CC4CC(CC(C4)C2)C3)sc[n+]1Cc1ccccc1,-11%,-5%
COc1ccc(OC)c2c(C)c(C)[nH]c12,32µM*,1%
COc1ccc2c(c1)CC(NC(=O)Nc1c(C)cc(C)cc1C)CO2 (centres undefined),4%,.
SMILES,Sm TGR inh,SARS PLP yeast
Cc1cc(Br)cc(C)c1NC(=O)c1sc2ncn(Cc3cccc(F)c3)c(=O)c2c1C,0%,.
O=S(=O)(c1ccccc1)n1nc(-c2ccco2)nc1NCc1ccccc1,-20%,.
Cc1ccc(NC(=O)C2CCCN(S(=O)(=O)c3cccc4nsnc34)C2)cc1C (centres undefined),11%,.
Cn1c(=O)c2c(ncn2CC(=O)Nc2cccc(Cl)c2Cl)n(C)c1=O,-4%,.
CCC(=O)OCCNc1cc(SCCC(=O)OC)c2nonc2c1[N+](=O)[O-],6.3µM*,-8%
COc1ccc(C(c2oc(CO)cc(=O)c2O)c2oc(CO)cc(=O)c2O)cc1OC,?,7.9µM*
CN(C)NC(=S)Nc1cccc(Cl)c1,5%,1%
Cc1onc(-c2ccccc2)c1C(=O)NNC(=O)c1ccccc1Br,0%,2%
CCOC(=O)c1cccc(NC(=O)c2ccc3c(c2)nnn3C2CCCC2)c1,11%,.
Cc1cccc(NC(=O)CC2C(=O)OCCN2Cc2ccccc2)c1 (centres undefined),-23%,.
COC(=O)c1cccc(NC(=O)c2nsc3ccccc23)c1,-7%,.
COc1ccc(N2CCN(C(CNC(=O)c3ccc(C)cc3)c3ccc4c(c3)OCO4)CC2)cc1 (centres undefined),5%,.
CC1CCC(C(=O)NNC(=O)c2cc(-c3ccco3)[nH]n2)CC1 (centres undefined),-5%,0%
Cn1c(=O)[nH]c(=O)c2c1nc([N+](=O)[O-])n2Cc1ccccc1,1.8µM*,-2%
COc1ccc(-c2ccc(/C=N/N3C(=O)C4C5C=CC(C6CC56)C4C3=O)o2)c([N+](=O)[O-])c1 (centres undefined),-14%,-16%
O=[N+]([O-])c1ccc(COc2cccc(CNc3ccc(F)cc3)c2)cc1,-4%,2%
COc1cc(C2OCC3C(c4ccc(OC5OC(CO)C(O)C(O)C5O)c(OC)c4)OCC23)ccc1O (centres undefined),35µM*,1%
Cc1cc(/C=C2\NC(=O)NC2=O)c(C)n1-c1ccc(N2CCOCC2)cc1,?,-1%
CC1CN(c2ccccc2)c2nc3c(c(=O)[nH]c(=O)n3C)n2C1 (centres undefined),89µM*,-1%
COc1cccc(C(=O)CC(=O)C(=O)Nc2cc(Cl)c(OC)cc2OC)c1,-17%,-4%
O=C(NC(=S)Nc1cccc(NC(=O)c2ccccc2)c1)c1cccc([N+](=O)[O-])c1,-7%,-22%
Cc1[nH][nH]c(=O)c1C(c1ccc(-c2ccc(Cl)c(Cl)c2)o1)c1c(C)[nH][nH]c1=O,40µM*,-5%
COc1cc(CN2CCNC(=O)C2CC(=O)NCCC2=CCCCC2)cc(OC)c1 (centres undefined),40µM*,0%
CC1CCCN(S(=O)(=O)c2ccc(NC(=O)Cc3ccc(S(=O)(=O)N4CCOCC4)s3)cc2)C1 (centres undefined),-13%,.
CN(Cc1ccccc1)C(=O)COC(=O)/C=C/c1ccco1,3.5µM*,-2%
SMILES,Sm TGR inh,SARS PLP yeast
O=C(CCOc1ccccc1)N(Cc1cccnc1)c1nc2c(Cl)cccc2s1,1.1µM*,.
CN(Cc1ccccc1)C(=C(Cl)Cl)C(=C1NCCN1)[N+](=O)[O-],35µM*,-3%
Cc1cccc2c1N(C)C(=O)C2=O,-5%,0%
COc1ccc(NC(=O)CCNS(=O)(=O)c2ccc(Cl)c([N+](=O)[O-])c2)cc1S(N)(=O)=O,35µM*,0%
COCCC(=O)Nc1ccc2c(c1)CN(C(=O)CCSC)CC2,10%,-1%
O=C(CCn1c(=O)c2ccccc2n(Cc2cccc(Cl)c2)c1=O)NCCc1ccccc1,-7%,.
CCN(Cc1ccc(OC)c(F)c1)C(=O)C1CCCO1 (centres undefined),3%,-2%
Cc1cccc(Cn2cc(C(=O)Nc3ccc(F)c(C(F)(F)F)c3)ccc2=O)c1,1%,.
CCOC(=O)/C=C/C(=O)Nc1ccccc1-c1ccccc1NC(=O)/C=C/C(=O)OCC,13µM*,-4%
Cc1ccc(CNC(=O)COCc2cc(-c3cccs3)on2)cc1,41%,.
COc1ccccc1N1C(=O)c2cccnc2C1=O,56µM*,-5%
CN1CCC(=O)N([C@H](CSc2ccc(Br)cc2)Cc2ccccc2)CC1,-9%,1%
